Source: PubChem BioAssay (Tox21)
Results filed as inconclusive are left out. Entries that show only a call come without a potency. Calls of active or inactive are those of the source. Calls come from the whole dose curve; as a rule, active = well fitted curve in the direction sought with a large enough effect in the repeat runs; inconclusive = weak or mixed curves; inactive = no such curve, though single readings can be large; an effect the other way counts as inactive or inconclusive.

Key:
[1] = target: Cytochrome P450 2D6 (Homo sapiens) (UniProt P10635); assay: Cytochrome P450 Family 2 Subfamily D Member 6 (CYP2D6) small molecule antagonists: luciferase reporter qHTS assay (AID 1671196); note: series mostly up to about 120 µM; nearly all actives have a fitted effect of over 50% in size
Procedure, shortened: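 CYP2D6 activity was followed as luminescence from its luciferin product after a 1 h NADPH-driven reaction at room temperature. Enzyme-substrate mix and compound were pre-incubated for 10 min, and the signal was read 20 min after adding detection reagent.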

[2] = target: Cytochrome P450 2C19 (Homo sapiens) (UniProt P33261); assay: Cytochrome P450 Family 2 Subfamily C Member 19 (CYP2C19) small molecule antagonists: luciferase reporter qHTS assay (AID 1671197); note: nearly all actives have a fitted effect of over 65% in size; note: potency is the fitted concentration of half-maximal effect
Procedure, shortened: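 Light output is proportional to CYP2C19 activity: proluciferin substrate is converted to luciferin, then detected by a luciferin detection reagent that also stops the 1 h, 37C NADPH-driven reaction. Ketoconazole serves as positive control.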

[3] = target: Voltage-gated inwardly rectifying potassium channel KCNH2 (Homo sapiens) (UniProt Q12809); assay: Human Ether-a-go-go-Related Gene (hERG) channel small molecule antagonists: fluorescence cell-based qHTS assay (AID 1671200); note: nearly all actives have a fitted effect of over 50% in size; note: potency is the fitted concentration of half-maximal effect
Procedure, shortened: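 U2OS cells expressing the channel were plated at 1000 cells/well, incubated overnight at 37 C, then loaded with FluxOR II thallium-sensitive dye for 1 h at room temperature in the dark, with a further 10 min at room temperature before stimulation.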

[4] = target: Cytochrome P450 3A4 (Homo sapiens) (UniProt P08684); assay: Cytochrome P450 Family 3 Subfamily A Member 4 (CYP3A4) small molecule antagonists: luciferase reporter qHTS assay (AID 1671201); note: series mostly up to about 120 µM; nearly all actives have a fitted effect of over 50% in size
Procedure, shortened: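 P450-Glo CYP3A4 system with proluciferin substrate; compounds preincubated 10 min RT with enzyme-substrate mix, then NADPH regeneration added for 1 h RT. Detection reagent 20 min, luminescence read as relative luminescence units.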

[5] = target: Cytochrome P450 1A2 (Homo sapiens) (UniProt P05177); assay: Cytochrome P450 Family 1 Subfamily A Member 2 (CYP1A2) small molecule antagonists: luciferase reporter qHTS assay (AID 1671199); note: nearly all actives have a fitted effect of over 50% in size; note: potency is the fitted concentration of half-maximal effect
Procedure, shortened: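 Luminescence from luciferin formed by CYP1A2 from a proluciferin substrate, read 20 min after detection reagent. Compound was pre-incubated 10 min with enzyme-substrate, and reaction started with NADPH regeneration solution for 1 h at room temperature; furafylline control.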

[6] = target: Cytochrome P450 2C9 (Homo sapiens) (UniProt P11712); assay: Cytochrome P450 Family 2 Subfamily C Member 9 (CYP2C9) small molecule antagonists: luciferase reporter qHTS assay (AID 1671198); note: nearly all actives have a fitted effect of over 50% in size; note: potency is the fitted concentration of half-maximal effect
Procedure, shortened: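 P450-Glo proluciferin substrate with CYP2C9 enzyme; 10 min RT preincubation, then NADPH regeneration 1 h at 37C; luciferin detection reagent 20 min RT, luminescence in relative luminescence units.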

Sequence of Cytochrome P450 2C9 (Homo sapiens) (P11712 whole entry, looked up): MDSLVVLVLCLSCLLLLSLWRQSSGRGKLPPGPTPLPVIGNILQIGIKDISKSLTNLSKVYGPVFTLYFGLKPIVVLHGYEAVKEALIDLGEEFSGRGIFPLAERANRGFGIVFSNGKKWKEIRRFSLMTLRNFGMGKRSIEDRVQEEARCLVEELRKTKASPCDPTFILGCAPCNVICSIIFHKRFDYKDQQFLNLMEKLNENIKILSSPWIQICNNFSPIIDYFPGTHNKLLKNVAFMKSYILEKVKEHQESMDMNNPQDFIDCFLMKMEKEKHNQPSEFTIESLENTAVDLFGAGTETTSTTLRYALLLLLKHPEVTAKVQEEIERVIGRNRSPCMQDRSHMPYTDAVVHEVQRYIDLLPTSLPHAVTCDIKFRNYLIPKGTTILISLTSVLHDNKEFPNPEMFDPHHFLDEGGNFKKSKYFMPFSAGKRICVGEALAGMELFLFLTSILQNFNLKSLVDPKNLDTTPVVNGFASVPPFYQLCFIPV
Sequence of Cytochrome P450 2C19 (Homo sapiens) (P33261 whole entry, looked up): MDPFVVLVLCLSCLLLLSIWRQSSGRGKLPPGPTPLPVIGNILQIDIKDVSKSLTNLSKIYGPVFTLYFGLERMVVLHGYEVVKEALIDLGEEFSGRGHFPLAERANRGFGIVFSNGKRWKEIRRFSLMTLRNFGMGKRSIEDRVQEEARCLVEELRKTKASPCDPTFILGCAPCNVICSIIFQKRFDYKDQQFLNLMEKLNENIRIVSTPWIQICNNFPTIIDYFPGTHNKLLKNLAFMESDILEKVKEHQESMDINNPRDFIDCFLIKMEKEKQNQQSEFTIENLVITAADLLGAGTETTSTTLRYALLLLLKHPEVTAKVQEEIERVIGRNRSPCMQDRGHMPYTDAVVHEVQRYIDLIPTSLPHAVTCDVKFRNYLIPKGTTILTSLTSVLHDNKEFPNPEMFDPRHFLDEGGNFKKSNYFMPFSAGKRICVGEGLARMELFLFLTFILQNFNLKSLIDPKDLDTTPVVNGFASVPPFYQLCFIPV
Sequence of Cytochrome P450 1A2 (Homo sapiens) (P05177 whole entry, looked up): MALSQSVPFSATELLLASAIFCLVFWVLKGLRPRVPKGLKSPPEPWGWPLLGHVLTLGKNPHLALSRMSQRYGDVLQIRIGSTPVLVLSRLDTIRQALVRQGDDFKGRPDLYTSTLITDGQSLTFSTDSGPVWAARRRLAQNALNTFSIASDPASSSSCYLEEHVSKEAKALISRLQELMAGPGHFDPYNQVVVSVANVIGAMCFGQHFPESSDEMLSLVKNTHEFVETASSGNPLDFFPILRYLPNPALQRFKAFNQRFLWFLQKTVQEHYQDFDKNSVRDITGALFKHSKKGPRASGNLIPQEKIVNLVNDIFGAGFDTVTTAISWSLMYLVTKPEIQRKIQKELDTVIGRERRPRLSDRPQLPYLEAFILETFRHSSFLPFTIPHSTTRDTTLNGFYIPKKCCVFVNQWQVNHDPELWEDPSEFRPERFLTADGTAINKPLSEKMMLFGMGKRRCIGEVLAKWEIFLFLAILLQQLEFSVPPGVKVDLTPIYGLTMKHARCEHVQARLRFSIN
Sequence of Cytochrome P450 3A4 (Homo sapiens) (P08684 whole entry, looked up): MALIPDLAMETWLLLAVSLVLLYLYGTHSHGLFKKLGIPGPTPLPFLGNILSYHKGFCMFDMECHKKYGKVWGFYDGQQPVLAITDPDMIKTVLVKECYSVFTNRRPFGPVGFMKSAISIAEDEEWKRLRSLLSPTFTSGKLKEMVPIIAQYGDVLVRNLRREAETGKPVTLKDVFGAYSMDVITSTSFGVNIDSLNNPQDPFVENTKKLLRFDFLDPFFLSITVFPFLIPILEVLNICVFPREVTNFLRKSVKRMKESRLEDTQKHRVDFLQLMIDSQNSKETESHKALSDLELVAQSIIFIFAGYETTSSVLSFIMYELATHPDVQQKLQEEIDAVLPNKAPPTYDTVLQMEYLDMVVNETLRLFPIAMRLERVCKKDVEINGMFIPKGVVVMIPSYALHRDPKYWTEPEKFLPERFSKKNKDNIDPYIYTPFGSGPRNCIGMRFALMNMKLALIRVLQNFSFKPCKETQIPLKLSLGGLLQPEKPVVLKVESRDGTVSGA
Sequence of Voltage-gated inwardly rectifying potassium channel KCNH2 (Homo sapiens) (Q12809 whole entry, looked up): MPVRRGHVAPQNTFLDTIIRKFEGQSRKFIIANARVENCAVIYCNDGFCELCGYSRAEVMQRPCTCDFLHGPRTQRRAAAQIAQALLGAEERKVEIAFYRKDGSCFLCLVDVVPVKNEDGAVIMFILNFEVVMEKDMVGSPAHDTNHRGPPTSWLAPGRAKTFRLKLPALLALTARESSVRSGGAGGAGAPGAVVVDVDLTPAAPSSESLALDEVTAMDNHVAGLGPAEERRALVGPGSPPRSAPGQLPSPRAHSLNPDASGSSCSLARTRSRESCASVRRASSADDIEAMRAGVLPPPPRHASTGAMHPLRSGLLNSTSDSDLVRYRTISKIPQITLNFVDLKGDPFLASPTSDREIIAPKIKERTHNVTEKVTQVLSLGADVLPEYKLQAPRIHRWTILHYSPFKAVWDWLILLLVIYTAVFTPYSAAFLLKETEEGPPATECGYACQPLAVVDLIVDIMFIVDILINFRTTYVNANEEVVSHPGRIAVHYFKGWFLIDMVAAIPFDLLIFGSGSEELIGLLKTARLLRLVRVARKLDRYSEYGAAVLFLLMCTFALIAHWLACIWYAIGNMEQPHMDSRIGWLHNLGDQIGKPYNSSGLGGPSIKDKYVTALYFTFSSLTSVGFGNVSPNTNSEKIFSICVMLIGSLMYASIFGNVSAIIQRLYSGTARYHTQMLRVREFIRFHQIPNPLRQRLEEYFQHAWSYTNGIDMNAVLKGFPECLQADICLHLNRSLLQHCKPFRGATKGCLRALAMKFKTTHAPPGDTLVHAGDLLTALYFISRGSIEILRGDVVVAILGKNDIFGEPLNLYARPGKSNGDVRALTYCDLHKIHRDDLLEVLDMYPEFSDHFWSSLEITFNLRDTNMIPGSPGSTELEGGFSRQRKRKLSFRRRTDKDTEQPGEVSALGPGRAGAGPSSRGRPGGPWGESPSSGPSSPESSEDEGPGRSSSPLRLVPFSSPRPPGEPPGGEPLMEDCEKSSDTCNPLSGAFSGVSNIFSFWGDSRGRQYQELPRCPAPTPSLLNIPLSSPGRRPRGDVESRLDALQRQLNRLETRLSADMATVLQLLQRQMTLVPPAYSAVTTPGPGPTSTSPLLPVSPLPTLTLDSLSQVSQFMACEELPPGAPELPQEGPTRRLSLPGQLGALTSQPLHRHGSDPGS
Sequence of Cytochrome P450 2D6 (Homo sapiens) (P10635 whole entry, looked up): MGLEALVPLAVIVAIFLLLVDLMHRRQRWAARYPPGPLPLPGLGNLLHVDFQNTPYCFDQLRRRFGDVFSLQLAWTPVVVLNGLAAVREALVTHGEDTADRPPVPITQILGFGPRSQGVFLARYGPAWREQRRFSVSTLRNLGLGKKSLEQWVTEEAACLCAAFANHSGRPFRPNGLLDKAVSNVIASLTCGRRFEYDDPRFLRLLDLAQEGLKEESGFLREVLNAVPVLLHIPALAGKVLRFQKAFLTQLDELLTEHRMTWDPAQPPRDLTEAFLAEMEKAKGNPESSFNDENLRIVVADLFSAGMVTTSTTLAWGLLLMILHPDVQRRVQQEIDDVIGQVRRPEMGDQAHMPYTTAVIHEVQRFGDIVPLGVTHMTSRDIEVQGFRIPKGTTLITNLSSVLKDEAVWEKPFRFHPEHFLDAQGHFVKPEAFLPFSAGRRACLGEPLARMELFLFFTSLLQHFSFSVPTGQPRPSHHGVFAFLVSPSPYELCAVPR

Row | SMILES | Potency [1] | Potency [2] | Potency [3] | Potency [4] | Potency [5] | Potency [6]
1 | C/C=C(\C)C#N | inactive | 78.4 µM (active) | inactive | inactive |  | 
2 | O=C(O)CCCc1ccccc1 | inactive | inactive | inactive | inactive | inactive | 
3 | C=C(C)C(=O)OCCCCCCCC(C)C | inactive | 71.5 µM (active) | inactive | inactive |  | 
4 | CCc1cccc2c(CCO)c[nH]c12 |  | 17.4 µM (active) | inactive | inactive | 7.76 µM (active) | 
5 | CC(=O)OCC(=O)[C@@]1(O)CCC2C3CCC4=CC(=O)CC[C@]4(C)C3[C@@H](O)C[C@@]21C (stereo not given in full) |  | inactive |  | inactive | inactive | 
6 | CCOC(=O)c1c(C)n(C)c2ccc(O)cc12 |  | 7.76 µM (active) | inactive |  | 0.512 µM (active) | 
7 | CCn1nc(C(=O)O)c(=O)c2cc3c(cc21)OCO3 |  |  | inactive |  |  | 
8 | NC(=O)c1ccc([N+](=O)[O-])cc1 |  | 79.3 µM (active) | inactive | inactive | 39.8 µM (active) | 
9 | Cn1c(N)c(N=O)c(=O)n(C)c1=O |  | 58.2 µM (active) | inactive | inactive | inactive | 
10 | C1CN(CCOCCN2CCOCC2)CCO1 |  | inactive | inactive | inactive | inactive | 
11 | O=c1[nH]c(=O)n([C@H]2C[C@H](O)[C@@H](CO)O2)cc1I |  | inactive | inactive | inactive | inactive | 
12 | CO/N=C(/C(=O)N[C@@H]1C(=O)N2C(C(=O)OCOC(=O)C(C)(C)C)=C(C)CS[C@H]12)c1csc(N)n1 |  |  | inactive |  |  | 11 µM (active)
13 | CCOC(=O)C(=O)OCC |  | inactive |  | inactive | inactive | 
14 | Brc1c(NC2=NCCN2)ccc2nccnc12 |  |  | inactive |  |  | 
15 | O=C1CCCC(=O)C1 |  | inactive |  | inactive |  | 
16 | Cc1cnc(NS(=O)(=O)c2ccc(N)cc2)nc1 |  | inactive |  | inactive | inactive | 
17 | CC(=O)Nc1ccc(S(N)(=O)=O)cc1 |  |  | inactive | inactive | inactive | inactive
18 | CCOC(=O)CC(C)=O |  |  | inactive |  |  | 
19 | c1ccc(CC2=NCCN2)cc1 |  |  | inactive | inactive | inactive | inactive

Row | SMILES | Potency [1] | Potency [2] | Potency [3] | Potency [4] | Potency [5] | Potency [6]
20 | NS(=O)(=O)c1cc2c(cc1Cl)NC(C1CC3C=CC1C3)NS2(=O)=O (stereo not given) |  |  | inactive |  |  | 
21 | COc1ccc(CCN(C)CCCC(C#N)(c2cc(OC)c(OC)c(OC)c2)C(C)C)cc1OC (stereo not given) |  | inactive | 7.56 µM (active) |  | inactive | 
22 | FC1(F)C(F)(F)C(F)(F)C2(F)C(F)(F)C(F)(F)C(F)(F)C(F)(F)C2(F)C1(F)F (stereo not given) |  | inactive | inactive | inactive | inactive | 
23 | Oc1ccc(C2CNCCc3c2cc(O)c(O)c3Cl)cc1 (stereo not given) |  |  | inactive | inactive | inactive | 
24 | COc1nc(N)nc2c1ncn2[C@@H]1O[C@H](CO)[C@@H](O)[C@@H]1O |  | inactive | inactive | inactive | 24.5 µM (active) | 
25 | FC(F)OC(Cl)C(F)(F)F (stereo not given) |  |  | inactive | inactive | 39.9 µM (active) | 
26 | OC(CCN1CCCCC1)(c1ccccc1)C1CC2C=CC1C2 (stereo not given) |  |  |  |  | inactive | inactive
27 | Nc1c[n+](N2CCOCC2)no1 |  | inactive | inactive | inactive | inactive | 
28 | N=C(N)c1ccccc1 |  | inactive | inactive | inactive | inactive | 
29 | C=COCC1CCC(CO)CC1 (stereo not given) |  | inactive | inactive | inactive | inactive | 
30 | CCCC(=O)O[C@]1(C(=O)CO)CC[C@H]2[C@@H]3CCC4=CC(=O)CC[C@]4(C)[C@H]3[C@@H](O)C[C@@]21C |  | inactive |  |  | inactive | 
31 | NCCc1cnc[nH]1 |  |  | inactive |  |  | 
32 | CCCCCCCCS(=O)(=O)Cl |  | inactive | inactive | inactive | inactive | 
33 | CC(=O)Nc1c(I)cc(I)c(C(=O)O)c1I |  |  | inactive | inactive | 24.5 µM (active) | 
34 | O=C1CCCN1C1CCCCC1 |  |  | inactive | inactive |  | 
35 | CCCCNC(=O)NCCCC |  | 39.9 µM (active) | inactive | inactive | 35.6 µM (active) | 
36 | NC(=O)c1cn(Cc2c(F)cccc2F)nn1 |  | inactive |  | inactive | inactive | 
37 | COC(C)(C)CCCC(C)CC=O (stereo not given) |  | inactive | inactive | inactive | inactive | 
